From PubChem BioAssay (Tox21)
Results filed as inconclusive are left out. Unmarked numbers belong to inactive results. Calls come from the whole dose curve; as a rule, active = well fitted inhibition curve with a large enough effect in the repeat runs; inconclusive = weak or mixed curves; inactive = no such curve, though single readings can be large or run the other way.

molecular target: Estrogen receptor (Homo sapiens) (UniProt P03372); assay: qHTS assay to identify small molecule antagonists of the estrogen receptor alpha (ER-alpha) signaling pathway using the BG1 cell line in the presence of 0.1 nM 17-beta-estradiol (AID 1259244); settings: VM7Luc4E2 (BG1) ERE-luciferase, antagonist mode, 0.1 nM E2, 22 h; series mostly up to 92.4 µM; activity change, negative = inhibition: at the top concentration; note: nearly all actives have a fitted effect of over 50% in size
Sequence (P03372 whole entry, looked up): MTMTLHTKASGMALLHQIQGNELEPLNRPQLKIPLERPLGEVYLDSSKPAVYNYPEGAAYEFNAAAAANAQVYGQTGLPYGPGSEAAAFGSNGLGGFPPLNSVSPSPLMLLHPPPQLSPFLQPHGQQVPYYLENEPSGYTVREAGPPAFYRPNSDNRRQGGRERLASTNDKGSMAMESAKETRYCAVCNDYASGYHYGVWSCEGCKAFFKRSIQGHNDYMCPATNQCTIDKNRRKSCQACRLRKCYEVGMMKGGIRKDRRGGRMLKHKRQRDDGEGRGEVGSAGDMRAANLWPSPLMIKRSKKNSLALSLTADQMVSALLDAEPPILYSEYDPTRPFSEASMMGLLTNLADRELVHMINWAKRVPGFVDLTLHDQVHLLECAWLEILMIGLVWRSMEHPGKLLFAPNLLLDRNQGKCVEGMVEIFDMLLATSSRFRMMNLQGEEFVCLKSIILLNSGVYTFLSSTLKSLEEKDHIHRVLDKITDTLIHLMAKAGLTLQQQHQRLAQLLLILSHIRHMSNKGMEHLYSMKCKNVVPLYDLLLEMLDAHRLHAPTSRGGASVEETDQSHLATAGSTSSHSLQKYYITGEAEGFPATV
Text: National Center for Advancing Translational Sciences [NCATS]
NIH Chemical Genomics Center [NCGC]
U.S. Environmental Protection Agency [EPA]
National Institutes of Environmental Health Sciences [NIEHS]
National Toxicology Program [NTP]
U.S. Food and Drug Administration [FDA]
Estrogen receptor (ER), a member of the nuclear hormone receptor plays an important role in development, metabolic homeostasis and reproduction. Two subtypes of ER, ER-alpha and ER-beta, have similar expression patterns with some uniqueness in both types. Endocrine disrupting chemicals (EDCs) and their interactions with steroid hormone receptors like ER causes disruption of normal endocrine function. Therefore, it is important to understand the effect of environmental chemicals in ER signaling pathway. For identifying ER antagonists, VM7Luc4E2 cell line was used to screen against Tox21 compound libraries.
VM7Luc4E2 cell line (provided by Denison MS, University of California) endogenously express full-length ER-alpha and is stably transfected with a plasmid containing four estrogen responsive elements (ERE) upstream of a luciferase reporter gene. The current screening for identification of ER-alpha inhibitors against Tox21 compound libraries used lower concentration (0.1 nM) of 17beta-Estradiol as a stimulator.
Tox21 Assay Protocol Summary:
VM7Luc4E2 cells were cultured in phenol red free assay medium containing 10% charcoal stripped FBS for 5 days prior to the assay. The cells were dispensed at 4,000 cells/well in 4 uL of assay medium into white wall/solid-bottom 1536-well plates (Corning Life Sciences, Corning, NY) using a Multidrop Combi (ThermoFisher Scientific, Waltham, MA) dispenser. After the assay plates were incubated at 37C and 5% CO2 for 24 hr, 23 nL of compounds dissolved in DMSO, positive controls or DMSO only was transferred to the assay plates by a Pintool station (Kalypsys, San Diego, CA). The transfer of compounds was followed by the addition of 1 uL of 0.1 nM (final concentration) agonist (17beta-Estradiol)/assay medium using a Flying Reagent Dispenser (FRD, Aurora Discovery, San Diego, CA). The plates were incubated at 37C and 5% CO2 for 22 hr. For luciferase reporter gene assay, 4 uL of ONE-Glo reagent (Promega Corporation, Madison, WI) was added to each well using the FRD and after 30 min incubation at room temperature luminescence intensity was measured using ViewLux plate reader (PerkinElmer, Shelton, CT).
% is set by controls: 0 for no effect and ±100 for the full control effect.

| Compound | activity change, negative = inhibition |
| --- | --- |
| Nc1ccc(/C=C/c2ccc(N)cc2S(=O)(=O)O)c(S(=O)(=O)O)c1 | 6.51% [at 0.349 µM] |
| CC(=O)OC(C)c1ccccc1 (stereo not given) | 1.7% |
| CCCCCCCCCCCCC | -16.1% |
| O=C(Oc1ccccc1C(=O)O)c1ccccc1O | 6.26% [at 42.5 µM] |
| CC(C)COC(=O)CC(C(=O)OCC(C)C)S(=O)(=O)O (stereo not given) | 0.383% |
| CO[Si](CCCCl)(OC)OC | 0% |
| COC(/C=C(\C)CCC=C(C)C)OC | -1.54% |
| CC1=NN(c2ccc(S(=O)(=O)O)cc2)C(=O)C1N=Nc1ccccc1 (stereo not given) | -3.41% |
| O=C(O)c1ccc(OCCN2CCCCC2)cc1 | 0.811% [at 42.5 µM] |
| Oc1ccccc1Cc1ccccc1O | -20.5% |
| Cc1ccc(C(=O)C(=O)O)cc1C | 5% [at 42.5 µM] |
| CCN(CCC#N)c1ccccc1 | -0.4% |
| CCOC(=O)CC#N | 12.4% |
| CN=C(NC#N)NCCSCc1csc(N=C(N)N)n1 | 6.54% [at 42.5 µM] |
| COc1ccc(NS(=O)(=O)c2ccc(N)cc2)nn1 | 1.09% [at 42.5 µM] |
| CCCCOC(=O)C(C)OC(=O)CCC (stereo not given) | 4.56% |
| CC1CCC(C(C)(C)S)C(=O)C1 (stereo not given) | -3.2% |
| CC(=O)OC[C@H]1O[C@@H](OC(C)=O)[C@H](OC(C)=O)[C@@H]1OC(C)=O | 0.911% [at 42.5 µM] |
| Nc1cc(C(=O)O)ccc1Cl | 1.5% |
| O=C(COCCOCCOCC(=O)Nc1c(I)cc(I)c(C(=O)O)c1I)Nc1c(I)cc(I)c(C(=O)O)c1I | 6.98% [at 42.5 µM] |

| Compound | activity change, negative = inhibition |
| --- | --- |
| CC(=O)Nc1ccc(C)cc1 | 0.448% |
| COc1cc([N+](=O)[O-])ccc1N | 0.364% |
| CC(Cl)COP(=O)(OCC(C)Cl)OCC(C)Cl (stereo not given) | 2.1% |
| Nc1ccc(S(=O)(=O)NC(=O)c2ccccc2)cc1 | -4.72% [at 42.5 µM] |
| C[C@H](CCC(=O)O)[C@H]1CC[C@H]2[C@@H]3[C@H](O)C[C@@H]4C[C@H](O)CC[C@]4(C)[C@H]3C[C@H](O)[C@]12C | -5.32% [at 42.5 µM] |
| COc1ccc(/C=N/NC(=O)c2ccncc2)cc1OC | 1.43% [at 42.5 µM] |
| CCCCC(=O)N(C)C | 26% |
| COc1cc2c(Nc3ccc(Br)cc3F)ncnc2cc1OCC1CCN(C)CC1 | 1.28% [at 42.5 µM] |
| CCCCC(CC)CNC(=O)CC(C)OC(=O)CCC(=O)O (stereo not given) | 42% [at 42.5 µM] |
| CCC1COC(=O)O1 (stereo not given) | 9.14% |
| CC(C)CCCC(C)CC=O (stereo not given) | 13.7% |
| Nc1cc(Cl)cc(S(=O)(=O)O)c1O | 1.35% |
| OC(CCN1CCCCC1)(c1ccccc1)c1ccccc1 | -5.51% [at 42.5 µM] |
| CC(=O)OCC(=O)[C@@]1(O)[C@H](OC(C)=O)C[C@H]2[C@@H]3CCC4=CC(=O)C=C[C@]4(C)[C@@]3(F)[C@@H](O)C[C@@]21C | 18.1% [at 42.5 µM] |
| NS(=O)(=O)c1ccc(Cl)c(S(N)(=O)=O)c1 | -4.96% [at 42.5 µM] |
| COC(=O)CCC(=O)O | -20.2% |
| CNC(=O)NC | 15.7% |
| C=CCOC(=O)c1ccc(C(=O)OCC=C)c(C(=O)OCC=C)c1 | -0.305% |
| O=S(=O)(O)CCO | 26.5% |
| OCCCCCCCl | 0.261% |
